Sampled rows, rich in hits. Any-hit rate of the full collection: about 2.5%.
pAkt inh: Akt phosphorylation inhibition; activity change, % for hits at 50 µM; Neuro2A IGF-stimulated pAkt S473 HTRF, 20 min; hits give low values; hit rate 0.32% among 360,000; in the data active = activity change below about -80%; inconclusive = mostly about -51% to -80%; also: % is scaled to controls: 0 for no effect and ±100 for the full control effect
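Single-point screen (50 µM final compound) in Neuro2A cells stimulated 20 min with 6 nM IGF at 37 deg C. After lysis, Ser473-phosphorylated Akt read by HTRF (ex 330 nm, em 615/665 nm) as the 665/615 ratio.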
TDP-43 yeast inh: TDP-43 toxicity inhibition in yeast. TDP-43 expressing yeast growth rescue, BacTiter-Glo, 24 h. Potency, µM (top dose mostly 46.1 µM), inactives show at the highest dose growth rescue (activation), actives largely listed as activators. hit rate 1.8% among 410,000. AID 652104; also: potency is read from the fitted curve at half-maximal effect; % of control where 0% means no effect; nearly all actives have a fitted effect of over 50% in size
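Luminescence from BacTiter-Glo reports growth of TDP-43-expressing yeast after 24 hr at 30 deg C with compound. Cells were raffinose-pregrown to mid-log, then seeded in galactose medium at OD600=0.02.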
Apoferritin bind: candidate novel general anesthetic via apoferritin binding | apoferritin/1-aminoanthracene competitive binding, fluorescence | hit rate 0.074% among 350,000 | Potency, µM (series often up to 77.5 µM), for the others: at the top dose activity change, negative = displacement, hits mostly inhibitors; also: potency is read from the fitted curve at half-maximal effect; % is scaled to controls: 0 for no effect and ±100 for the full control effect; nearly all actives have a fitted effect of over 20% in size
Target sequence (P02791 2-175 limits assumed): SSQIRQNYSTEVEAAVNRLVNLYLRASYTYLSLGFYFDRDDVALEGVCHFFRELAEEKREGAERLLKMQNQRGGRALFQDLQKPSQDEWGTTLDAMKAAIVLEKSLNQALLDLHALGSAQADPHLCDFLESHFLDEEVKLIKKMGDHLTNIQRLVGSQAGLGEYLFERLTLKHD
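Apoferritin-based anesthetic binding model; compound displacement of fluorescent 1-AMA measured as endpoint fluorescence after 10 minutes at room temperature, scaled to free-ligand and complex controls.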
CCT chaperon mod: changes cytosolic chaperonin activity; hit rate 0.3% among 360,000; purified chaperonin ATPase assay, HTRF ADP detection, 30 min; activity change, % (concentration not given with the values), hits read low; in the data active = activity change below about -30%; also: % is scaled to controls: 0 for no effect and ±100 for the full control effect
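TRiC at 40 or 20 nM final (batch-dependent) in 30 mM Tris pH 7.4, 100 mM KCl, 5 mM MgCl2, 1 mM DTT, with compound at single 76 uM and 10 uM ATP, 30 min at 37 deg C. ADP detected by HTRF Transcreener, 665/615 ratio.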
aSyn rescue: rescues yeast growth from alpha-synuclein toxicity. Potency, µM (series often up to 46.1 µM), for inactives: at the top dose growth rescue (activation), actives largely listed as activators. AID 652106. hit rate 0.14% among 370,000. Yeast expressing alpha-synuclein, growth rescue, BacTiter-Glo, 24 h; also: potency is read from the fitted curve at half-maximal effect; % of control where 0% means no effect; nearly all actives have a fitted effect of over 65% in size
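Rescue of yeast growth: cells expressing toxic alpha-synuclein, induced in galactose at OD600 0.02, incubated with compound 24 h at 30 C. ATP luminescence quantified growth; inhibitors of toxicity appear as activators.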
Mito fusion act: mitochondrial division inhibition or fusion activation; S. cerevisiae fusion-defective mutant growth rescue, CellTiterGlo 48 h; Potency, µM (highest dose often 46.1 µM), for the others: top-dose growth rescue (activation), hits mostly activators; hit rate 0.23% among 320,000; also: potency is read from the fitted curve at half-maximal effect; % of control where 0% means no effect; nearly all actives have a fitted effect of over 45% in size
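Compounds are tested for their ability to restore growth of mitochondrial fusion-defective yeast strains at non-permissive 37C in YPEG medium over 48 hours. Viability is quantified by luciferase luminescence.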
Starred values were filed as active, the others as inactive; i = inactive; ? = inconclusive; nt = no result shown; [ ] = another dose, or the depositor's remark. Unless noted, calls follow the shape of the dose curve; as a rule, active = well fitted curve in the direction sought with a large enough effect; inconclusive = small, poorly fitted or top-dose-only effect, or another doubt; inactive = no such curve, though single readings can be large; an effect the other way counts as inactive or inconclusive.

SMILES	pAkt inh	TDP-43 yeast inh	Apoferritin bind	CCT chaperon mod	aSyn rescue	Mito fusion act
Cc1cc(Cl)ccc1OCC(=O)NNC(=O)C1CCN(c2ncnc3sc(C)c(C)c23)CC1	i	22µM*	nt	-1	1%	29%
CN(c1ncnc(N)c1[N+](=O)[O-])C1CCS(=O)(=O)C1 (centres undefined)	i	2%	-9%	-2	-4%	2%
O=C(Nc1ccc(F)c(Cl)c1)c1cc(C2CCCCN2C(=O)c2cccs2)on1 (centres undefined)	i	-2%	nt	0	11%	nt
FC(F)(F)c1ccc2c(c1)nc1n2CCCC1	i	-7%	-5%	1	-21%	-9%
CCOC(=O)c1cnc2c(OC)cccc2c1N1CCN(c2ccccc2F)CC1	nt	11µM*	8.9µM*	nt	nt	nt
Cc1noc(C)c1COc1ccccc1C(=O)N1CCN(S(=O)(=O)c2cccc(Cl)c2)CC1	i	2%	nt	-1	0%	-3%
O=S(=O)(c1cnc2ccccc2c1)N1CCN(c2nc(-c3cccs3)nc3ccccc23)CC1	nt	nt	nt	nt	-10%	nt
O=C(c1ccccc1)c1ccc(C(=O)N2CCN(c3ccccc3O)CC2)cc1	i	14%	nt	-3	9%	nt
O=C(NCCc1csc(-c2ccc(C(F)(F)F)cc2)n1)c1ccc(F)c(F)c1	nt	25µM*	?	nt	-4%	nt
COc1cccc(C(=O)/C=C/c2ccc(OCC#N)c(OC)c2)c1	i	20µM*	-13%	-2	?	2%
Nc1ccc(/C=C/c2nc3ccccc3s2)cc1	nt	nt	nt	nt	13µM*	nt
Clc1ccccc1OCCn1nnc2ccccc21	i	?	-16%	-1	11%	-1%
CCC(C)(C)c1ccc(Oc2cccc(C(=O)O)c2)cc1	i	-29%	-21%	1	0.89µM*	-17%
O=S(=O)(NCC1CC1)c1cccc(S(=O)(=O)N2CCCC2)c1	-112%*	1%	-17%	-1	0%	0%
COc1ccc(CCn2c3c(c(=O)[nH]c2=S)CN(c2ccccc2)CN3)cc1OC	nt	nt	nt	nt	1%	nt
O=C(Nc1cccc2cccnc12)c1ccc(Br)cc1	nt	nt	nt	nt	-17%	nt
Cn1c(N)c(C(C[N+](=O)[O-])c2c(F)cccc2Cl)c(=O)n(C)c1=O (centres undefined)	i	11µM*	4%	-1	10%	-12%
CC(OC(=O)c1ccccc1Nc1ccc(SC(F)F)cc1)C(N)=O (centres undefined)	i	?	3%	-2	0%	14µM*
Cc1ccccc1C(=O)OCc1cc(=O)n2nc(C3CC3)sc2n1	nt	9%	-13%	nt	nt	nt
COc1ccccc1CNS(=O)(=O)c1ccc(Cl)s1	i	13µM*	-11%	-1	16%	-6%
Nc1c(C(=O)Nc2ccccc2Br)sc2nc(-c3cccs3)ccc12	nt	23%	62%	nt	nt	nt
Cc1ccc(Nc2nc3ccccc3s2)c(C)c1	i	25µM*	?	-1	-1%	?
COc1cccc(C(=O)OCC(=O)NCCNC(=O)COC(=O)c2cccc(OC)c2OC)c1OC	i	4%	-4%	2	9%	-2%
CC(=O)c1c(C)nc(-c2ccc(Cl)cc2)nc1NC(=O)C(C)C	i	-1%	-10%	-74*	1%	0%
C(=C\c1ccnc2ccccc12)/c1ccc2c(c1)OCO2	nt	nt	nt	nt	-4%	nt
SMILES	pAkt inh	TDP-43 yeast inh	Apoferritin bind	CCT chaperon mod	aSyn rescue	Mito fusion act
Fc1ccc(Br)cc1SCCc1ccncc1	i	11µM*	-5%	-8	-4%	1%
Cc1cccc(OCCSc2nncn2C)c1	i	11%	-11%	0	3%	2%
O=C(NCc1ccccn1)C1(C(F)(F)F)CC(CCCO)CCCO1 (centres undefined)	nt	nt	-4%	nt	nt	nt
COc1ccc2ncc(S(=O)(=O)c3ccccc3)c(N3CCC4(CC3)OCCO4)c2c1	i	18µM*	-23%	-4	7%	-4%
Cc1cccc(CCNC(=O)C2CCC(CNS(=O)(=O)c3c(C)cc(C)cc3C)CC2)c1 (centres undefined)	nt	-18%	57%	nt	nt	nt
COc1ccc(Br)cc1S(=O)(=O)NCCc1cccs1	i	20µM*	nt	2	?	nt
CC1CCN(c2oc(/C=C/c3ccc(F)cc3)nc2C#N)CC1	nt	-9%	83%	nt	nt	nt
O=S(=O)(NCCOc1ccccc1F)c1ccc(Cl)cc1F	i	22µM*	nt	1	5%	nt
COc1ccccc1-c1cc2ccccc2[nH]1	i	16µM*	?	-1	-16%	6%
Cn1c(-c2ccccc2)c(C(=O)CCl)c2ccccc21	i	18µM*	?	-3	-2%	2%
CN(CC(=O)Nc1ccccc1Br)C(=O)c1cc2c(s1)CCCCC2	i	18µM*	nt	-1	2%	19%
CCCCn1cc(S(=O)(=O)c2ccc(C)c(C)c2)c(=O)c2cc(F)c(N(CC)CC)cc21	nt	13%	-4%	nt	nt	nt
O=C(C(=O)N1CCN(c2ccccc2Cl)CC1)c1c[nH]c2ccccc12	i	22µM*	?	2	18µM*	-9%
Clc1ccccc1-c1nnc(-c2cccnc2)o1	i	-5%	-8%	-40*	9%	1%
CC(=O)OC(C(=O)Nc1nccs1)c1ccccc1 (centres undefined)	i	-22%	-3%	3	10%	2%
COc1ccc(-c2cc(C(=O)O)sc2C)cc1	i	22µM*	1%	0	2%	3%
COC(=O)c1sccc1NC(=O)Nc1ccc(C)cc1	i	?	-6%	0	-43%	-3%
Cc1ccc(OCCCC(=O)NCc2ccco2)cc1	i	-20%	-14%	-2	-14%	2%
S=c1[nH]nc(COc2ccc3ccccc3c2)o1	i	11µM*	2%	-4	-7%	-2%
O=[N+]([O-])c1ccc(-c2cnc3ccccc3n2)cc1	i	18%	-6%	-38*	0%	1%
COc1ccc(C2Nc3ccccc3C(=O)N2c2ccc(Cl)cc2)cc1COc1ccc(NC(C)=O)cc1 (centres undefined)	nt	nt	nt	nt	-4%	nt
COc1cc(C(CCN2CCCC2)c2c(OC)cc(OC)c3c2OC(=O)CC3c2ccc(N(C)C)cc2)cc(OC)c1OC (centres undefined)	nt	nt	-18%	nt	nt	nt
CC(C)OCc1cc(CN2CCN(c3cccc(C(F)(F)F)c3)CC2)c(O)c2ncccc12	nt	0%	-4%	nt	nt	nt
COc1ccccc1NC(=O)CSc1nc(N)c(C#N)cc1C#N	i	-22%	-6%	1	2%	-5%
O=C(CN1CCCC1)Nc1ccccc1Sc1ccc(Cl)cc1	i	-8%[9.22 µM]	-8%	-35*	5%	-19%

Compound activity deposited in PubChem BioAssay by National Center for Advancing Translational Sciences (NCATS).
